{"source": "PubChem BioAssay (NCI)", "system": "MDA-MB-468 breast", "assay": "NCI-60 one-dose screen, 48 h (100 = growth as untreated, 0 = no growth, -100 = all killed)", "settings": "10 µM unless noted", "note": "Compounds without any hit were thinned out: in the full panel of roughly 83,000, 20% have a hit.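 Interpretation: 100, growth as untreated; towards 0, rising growth inhibition; 0, no net growth; 0 to -100, cell death. Compounds scoring below 10 were considered active.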 Values without a mark were called inactive. Activity calls are given as the source filed them.", "data": [{"smiles": "CC(C)CCSc1nc(-c2ccc(F)cc2)c(C#N)c(N2CCCCC2)n1", "values": [{"measurement": "growth", "result": 104, "unit": "%"}]}, {"smiles": "COCc1cnccc1NC1CCCCCC1", "values": [{"measurement": "growth", "result": 102, "unit": "%"}]}, {"smiles": "C=C(C)COC(=O)c1ccccc1C(=O)OCC1(C)CO1", "note": "(configuration not stated)", "values": [{"measurement": "growth", "result": 108, "unit": "%"}]}, {"smiles": "O=S1(=O)OC(c2cc(Cl)c(O)c(Br)c2)(c2cc(Cl)c(O)c(Br)c2)c2ccccc21", "values": [{"measurement": "growth", "result": 118, "unit": "%"}]}, {"smiles": "CC(C)CCC[C@@H](C)[C@H]1CC[C@H]2[C@@H]3CC[C@H]4C/C(=N/O)CC[C@]4(C)[C@H]3CC[C@]12C", "values": [{"measurement": "growth", "result": 99, "unit": "%"}]}, {"smiles": "O=C(O)C(SC(C(=O)O)c1ccccc1)c1ccccc1", "note": "(configuration not stated)", "values": [{"measurement": "growth", "result": 106, "unit": "%"}]}, {"smiles": "COc1cc(NC(=O)CCSc2nc3ccccc3c(=O)n2CCc2ccccn2)cc(OC)c1OC", "values": [{"measurement": "growth", "result": 91.8, "unit": "%"}]}, {"smiles": "CC(=NNc1ncnc2ccccc12)c1ccc(S(C)(=O)=O)cc1", "values": [{"measurement": "growth", "result": 103, "unit": "%"}]}, {"smiles": "CCCCCCC1(C)NCCO1", "note": "(configuration not stated)", "values": [{"measurement": "growth", "result": 103, "unit": "%"}]}, {"smiles": "COc1ccc(/C=C/c2c(C(=O)/C=C/c3ccccc3)c(C)nc3ccccc23)cc1", "values": [{"measurement": "growth", "result": 12.8, "unit": "%"}]}, {"smiles": "O=C(NCCNC(c1ccccc1)C(NCCNC(=O)c1ccccc1)c1ccccc1)c1ccccc1", "note": "(configuration not stated)", "values": [{"measurement": "growth", "result": 81.5, "unit": "%"}]}, {"smiles": "CCCCCCCCCCCCCCCCCC(=O)NCCNC(=O)CCCCCCCCCCCCCCCCC", "values": [{"measurement": "growth", "result": 102, "unit": "%"}]}, {"smiles": "C=C(CNCCO)[C@@H]1CC[C@]2(CO)CC[C@]3(C)[C@H](CC[C@@H]4[C@@]5(C)CCC(N)C(C)(C)[C@@H]5CC[C@]43C)[C@@H]12", "note": "(some centres not stated)", "values": [{"measurement": "growth", "result": "-40.9% (active)"}]}, {"smiles": "CC(C)=CC[C@@H]1CC2(CC=C(C)C)C(=O)C(OC3(C(=O)c4ccccc4)C(=O)C4(CC=C(C)C)C[C@@H](CC=C(C)C)C(C)(C)C(CC=C(C)C)(C4=O)C3=O)(C(=O)c3ccccc3)C(=O)C(CC=C(C)C)(C2=O)C1(C)C", "note": "(some centres not stated)", "values": [{"measurement": "growth", "result": "-6.87% (active)"}]}, {"smiles": "Cc1cc(C(=O)Nc2sc3c(c2C(N)=O)CCC(=O)C3)ccc1OCCN1CCCCC1", "values": [{"measurement": "growth", "result": 112, "unit": "%"}]}, {"smiles": "CC(CN1CCN(CCOCCO)CC1)CN1c2ccccc2Sc2ccc(Cl)cc21", "note": "(configuration not stated)", "values": [{"measurement": "growth", "result": 40.9, "unit": "%"}]}, {"smiles": "CC(=O)OC/C(C)=C\\CC(C)COC(C)=O", "note": "(configuration not stated)", "values": [{"measurement": "growth", "result": 98.5, "unit": "%"}]}, {"smiles": "Clc1ccc2c(NCCCNCc3ccc4c(c3)OCO4)ccnc2c1", "values": [{"measurement": "growth", "result": "-11.9% (active)"}]}, {"smiles": "Cc1c(Cl)ccc2c(C(=O)Cl)cc(-c3ccccc3)nc12", "values": [{"measurement": "growth", "result": 101, "unit": "%"}]}, {"smiles": "O=C1Nc2ccc(F)cc2/C1=C/c1nc(-c2ccc(F)cc2)n2ccccc12", "values": [{"measurement": "growth", "result": 113, "unit": "%"}]}, {"smiles": "CCCCn1c(=O)c(/C=C/C(=O)/C=C/c2cc3ccccc3n(CCCC)c2=O)cc2ccccc21", "values": [{"measurement": "growth", "result": "-59.4% (active)"}]}, {"smiles": "O=C1/C(=C/N2N=C(c3ccc(Cl)cc3)CC2c2ccccc2O)SC(=S)N1c1cccc(C(F)(F)F)c1", "note": "(configuration not stated)", "values": [{"measurement": "growth", "result": 62.2, "unit": "%"}]}]}
